Source: PubChem (National Center for Advancing Translational Sciences (NCATS))
TGFb inhibitor: TGF-b pathway inhibition; HepG2 CAGA-GFP TGF-b/SMAD3 reporter, GFP fluorescence, 18 h; TGF-beta stimulated, 500 pg/mL final; 410,000 compounds, 1.2% hits; Potency, µM (highest dose often 46.1 µM), for the others: top-dose activity, negative = inhibition, usual class: inhibitors; AID 588855; further: potency means the concentration at half of the fitted maximal effect; on the % scale 0 is the no-effect control and ±100 the full control effect; nearly all actives have a fitted effect of over 65% in size
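Cell-based qHTS in HEPG2 carrying a CAGA-GFP Smad reporter; compounds added before 500 pg/mL final TGF-beta, 18 h incubation at 37 degrees C, GFP fluorescence quantified per cell by imaging cytometry.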
TDP1 cell noCPT: qHTS for Inhibitors of human tyrosyl-DNA phosphodiesterase 1 (TDP1): qHTS in cells in absence of CPT; DT40 Tdp1-/- hTDP1 cells, no CPT, ATP luminescence, 48 h; Potency, µM (top dose mostly 46.2 µM), for inactives: at the highest dose activity change, negative = growth inhibition, hits mostly inhibitors; 420,000 compounds, 15% hits; AID 686978, 2013; further: potency means the concentration at half of the fitted maximal effect; on the % scale 0 is the no-effect control and ±100 the full control effect; nearly all actives have a fitted effect of over 55% in size
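Growth of hTDP1-complemented DT40 Tdp1-knockout cells is measured by ATP luminescence after at least 48 hr compound exposure at 37 °C, with DMSO substituting for the 20 nM CPT used in the parallel screen.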
HepG2 viability: kills HepG2 cells in TGF-b inhibitor counter-screen; HepG2 CAGA-GFP viability, ATP luminescence, 18 h; Potency, µM (series often up to 46.1 µM), for the others: at the top dose activity change, negative = cytotoxicity, usual class: cytotoxic; 410,000 compounds, 0.76% hits; further: potency means the concentration at half of the fitted maximal effect
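HepG2 CAGA-GFP cells (1000/well, DMEM with 1% FBS) received compound, then TGF-beta at 500 pg/mL final, and were incubated 18 hours at 37 degrees C. Viability was read by CellTiter-Glo luminescence. Media-only wells were set as complete cell-killing and DMSO as no toxicity.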
IL1B secr inh: inhibitors of inflammasome signaling (IL-1 beta secretion) | 360,000 compounds, 4.7% hits | activity change, % at 57.5 µM | THP-1 LPS/ATP IL-1B secretion, AlphaLISA, 16 h; hits give low values | AID 743279; in the data active means activity change below about -50%; inconclusive means mostly about -30% to -49%; further: on the % scale 0 is the no-effect control and ±100 the full control effect
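Secreted IL-1B measured by AlphaLISA bead assay after 16 h compound exposure of THP-1 cells; compounds (final up to 57.5 uM) added 1 h before LPS (250 ng/mL) and ATP (1.25 mM) stimulation; lower signal means less secretion.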
ASM inhibitor: human S-ASM enzyme inhibition; placental ASM, HMU-PC fluorogenic substrate, 60 min; P17405; 340,000 compounds, 0.006% hits; Potency, µM (highest dose often 57.5 µM), without a hit: at the highest dose activity change, negative = inhibition, hits mostly inhibitors; further: potency means the concentration at half of the fitted maximal effect
Target sequence (P17405 47-631 limits assumed): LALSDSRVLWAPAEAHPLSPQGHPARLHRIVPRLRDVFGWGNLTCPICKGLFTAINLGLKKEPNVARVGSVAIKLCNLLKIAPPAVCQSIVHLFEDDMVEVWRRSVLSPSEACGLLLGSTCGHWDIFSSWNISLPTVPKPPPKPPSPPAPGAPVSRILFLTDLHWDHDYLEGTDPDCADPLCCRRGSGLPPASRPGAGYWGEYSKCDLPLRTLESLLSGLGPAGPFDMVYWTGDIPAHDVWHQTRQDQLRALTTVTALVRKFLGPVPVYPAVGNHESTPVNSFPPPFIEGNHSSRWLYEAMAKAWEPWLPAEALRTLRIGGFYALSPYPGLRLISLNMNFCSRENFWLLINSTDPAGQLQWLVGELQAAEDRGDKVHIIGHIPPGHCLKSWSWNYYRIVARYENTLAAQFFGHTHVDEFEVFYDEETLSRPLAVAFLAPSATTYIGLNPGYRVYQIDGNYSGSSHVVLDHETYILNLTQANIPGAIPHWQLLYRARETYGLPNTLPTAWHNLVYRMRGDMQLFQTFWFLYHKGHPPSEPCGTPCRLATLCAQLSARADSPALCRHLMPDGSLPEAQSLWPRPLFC
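Human placenta-derived ASM enzyme was preincubated with compound for 10 minutes at room temperature, then given fluorogenic substrate HMU-PC0 (9 uM final) for 60 minutes at 37 °C; a pH 10 stop preceded fluorescence reading at Ex 386/Em 447 nm.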
DT40 TDP1 CPT: growth inhibition of DT40 Tdp1-/-;hTDP1 cells with camptothecin (screen for TDP1 inhibitors). 420,000 compounds, 12% hits. chicken DT40 Tdp1-/-;hTDP1 cells + 20 nM CPT, ATP luminescence, 48 h. Potency, µM (highest dose often 46.2 µM), for inactives: top-dose activity change, negative = growth inhibition, actives largely listed as inhibitors; further: potency means the concentration at half of the fitted maximal effect; on the % scale 0 is the no-effect control and ±100 the full control effect; nearly all actives have a fitted effect of over 55% in size
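Chicken DT40 Tdp1-/- cells complemented with human TDP1, 400 cells/well, exposed to compounds plus 20 nM camptothecin for at least 48 h at 37 C; viability read as ATP content by CellTiter-Glo luminescence.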
The depositor's hits bear a star. Most compounds without a hit are left out; they make up all but 19% or so of the library. Unless noted, the call rests on the fitted dose curve; in most records, active means well fitted curve in the direction sought with a large enough effect; inconclusive means small, poorly fitted or top-dose-only effect, or another doubt; inactive means no such curve, though single readings can be large; an effect the other way counts as inactive or inconclusive.

For CCn1c(CNC(=O)c2ccc(OC)cc2)nnc1SCC(=O)Nc1ccc(OC)cc1 the results were TGFb inhibitor 2%, TDP1 cell noCPT -9%, HepG2 viability 21% and DT40 TDP1 CPT -3%.
Screening COc1ccc(-n2c(C)c(C(C)=O)c3cc(OC(C)=O)ccc32)cc1 returned TGFb inhibitor -8%, TDP1 cell noCPT 7.3µM*, HepG2 viability 0%, IL1B secr inh 35, ASM inhibitor -23% and DT40 TDP1 CPT 5.2µM*.
Screening Cc1ccc(CNC(=O)Cn2ccn(-c3ccc(F)c(F)c3)c(=O)c2=O)cc1 returned TGFb inhibitor -2%, TDP1 cell noCPT 6%, HepG2 viability -7% and DT40 TDP1 CPT -8%.
For COc1ccc(C2CC(c3ccc4ccccc4c3)=NN2C(=O)CN2CCC(C(N)=O)CC2)cc1 (stereo not given) the results were TGFb inhibitor -25%, TDP1 cell noCPT inconclusive, HepG2 viability -62%, IL1B secr inh -82*, ASM inhibitor -4% and DT40 TDP1 CPT inconclusive.
For CCOc1ccc(NC(=O)CSC2=Nc3ccccc3C3=NC(CC(=O)NCc4cccs4)C(=O)N23)cc1 (stereo not given) the results were TGFb inhibitor 21%, TDP1 cell noCPT inconclusive, HepG2 viability 4% and DT40 TDP1 CPT inconclusive.
CC1CN(C(=O)Nc2ccccc2)c2ccccc2-[n+]2ccsc21 (stereo not given) was read as TGFb inhibitor 14%, TDP1 cell noCPT 12µM*, HepG2 viability 20%, IL1B secr inh -18, ASM inhibitor 1% and DT40 TDP1 CPT 3.7µM*.
For CCc1cccc(C)c1NC(=O)c1cc(S(=O)(=O)N(C)Cc2ccccc2)ccc1F the results were TGFb inhibitor inconclusive, TDP1 cell noCPT 8.2µM*, HepG2 viability -25% and DT40 TDP1 CPT 29µM*.
For CC(C)C(=O)Nc1cc(-c2nc3ncccc3o2)ccc1Cl the results were TGFb inhibitor -25%, TDP1 cell noCPT -8%, HepG2 viability 9%, IL1B secr inh 28, ASM inhibitor 5% and DT40 TDP1 CPT 0%.
For Cc1cc(C)cc(C(=O)N2CC(C)SC2=Nc2cccc(S(=O)(=O)N(C)C)c2)c1 (stereo not given) the results were TGFb inhibitor -9%, TDP1 cell noCPT inconclusive, HepG2 viability -15%, IL1B secr inh -2, ASM inhibitor 5% and DT40 TDP1 CPT inconclusive.
Screening COc1ccc(OC)c(S(=O)(=O)N2CCC(C(=O)NC3CCCCC3)CC2)c1 returned TGFb inhibitor -2%, TDP1 cell noCPT 2%, HepG2 viability -9%, IL1B secr inh 18, ASM inhibitor 0% and DT40 TDP1 CPT 8%.
O=C1CSC2(CCN(CCCN3c4ccccc4Sc4ccc(Cl)cc43)CC2)N1 was read as TDP1 cell noCPT 9.4µM* and DT40 TDP1 CPT 24µM*.
For COc1ccc(N(Cc2ccccc2)C(=O)c2nc(SC)ncc2Cl)cc1 the results were TGFb inhibitor 13µM*, TDP1 cell noCPT 5.2µM*, HepG2 viability -30% and DT40 TDP1 CPT 10µM*.
For COc1ccc(C2CC3(CC(C)(C)NC(=S)N3)Oc3cc(O)cc(C)c32)cc1OC (stereo not given) the results were TGFb inhibitor 0%, TDP1 cell noCPT inconclusive, HepG2 viability -5%, IL1B secr inh -6, ASM inhibitor 2% and DT40 TDP1 CPT inconclusive.
Screening COc1ccc(C2CC(=O)N(Cc3ccc(C)cc3)c3c2c(C)nn3-c2nc(C)cc(C)n2)c(OC)c1 (stereo not given) returned TGFb inhibitor -8%, TDP1 cell noCPT -53%, HepG2 viability 7% and DT40 TDP1 CPT inconclusive.
Screening O=C1NC(=O)N(C2CCCCC2)CC1Br (stereo not given) returned TGFb inhibitor -6%, TDP1 cell noCPT inconclusive, HepG2 viability 6%, IL1B secr inh -1, ASM inhibitor 2% and DT40 TDP1 CPT inconclusive.
`CN(C)c1ncc(C(=O)NCc2ccccc2Cl)cn1` gave TGFb inhibitor -1%, TDP1 cell noCPT -3%, HepG2 viability -2% and DT40 TDP1 CPT -5%.
Cc1cc(C)nc(-n2nc(C)cc2NC(=O)c2cccc(S(=O)(=O)N3CCOCC3)c2)n1 was read as TGFb inhibitor 4%, TDP1 cell noCPT 21µM*, HepG2 viability -6%, IL1B secr inh -8, ASM inhibitor -1% and DT40 TDP1 CPT inconclusive.
Screening CN1CCc2c(c3cnc4cc(Cl)ccc4c3n2C)C1 returned TGFb inhibitor -15%, TDP1 cell noCPT inconclusive, HepG2 viability 5% and DT40 TDP1 CPT inconclusive.
For CCOC(=O)c1c(NC(=O)COC(=O)CCCOc2ccc(OC)cc2)sc(C(=O)N(C)C)c1C the results were TGFb inhibitor 12%, TDP1 cell noCPT inconclusive, HepG2 viability -5%, IL1B secr inh -2, ASM inhibitor -14% and DT40 TDP1 CPT -1%.
For CCC(=O)c1ccc(OCC(=O)OC(C)C(=O)NCc2ccc3c(c2)OCO3)cc1 (stereo not given) the results were TGFb inhibitor -13%, TDP1 cell noCPT -13%, HepG2 viability 4%, IL1B secr inh 6, ASM inhibitor 0% and DT40 TDP1 CPT -10%.
Clc1ccc(-c2nnc(-c3ccccc3)c(N3CCSCC3)n2)cc1 was read as TGFb inhibitor 13%, TDP1 cell noCPT inconclusive, HepG2 viability -36%, IL1B secr inh -30, ASM inhibitor -2% and DT40 TDP1 CPT 21µM*.
For Cc1cccc2c(=O)cc(C(F)(F)F)[nH]c12 the results were TGFb inhibitor inconclusive, TDP1 cell noCPT inconclusive, HepG2 viability -49%, IL1B secr inh 21, ASM inhibitor -2% and DT40 TDP1 CPT inconclusive.
O=C(NCc1ccc(C(F)(F)F)cc1)C1CC(c2ccc(C(F)(F)F)cc2)=NO1 (stereo not given) was read as TGFb inhibitor -18%, TDP1 cell noCPT 13µM*, HepG2 viability -24%, IL1B secr inh 37, ASM inhibitor -8% and DT40 TDP1 CPT 23µM*.
O=c1cc(CSc2ccc(Cl)cc2)nc(-c2ccccn2)[nH]1 was read as TGFb inhibitor inconclusive, TDP1 cell noCPT 4.1µM*, HepG2 viability -10%, IL1B secr inh -9, ASM inhibitor -1% and DT40 TDP1 CPT 4.1µM*.
